p53 reactivator: restores transcriptional activity of mutant p53 | H1299 p53-A138V BP100-luciferase reporter, luminescence, 24 h | Potency, µM (top dose mostly 92.2 µM), hits mostly activators | hit rate 0.063% among 320,000 | AID 504706; note: nearly all actives have a fitted effect of over 45% in size
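p53-null H1299 cells stably carrying temperature-sensitive p53-A138V and a BP100-luciferase reporter were pinned with compounds (4-point, 1:5 series) and held 24 hrs at 37 deg C. Luminescence was read 10 min after detection reagent.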
USP2a inh: inhibitors of human ubiquitin-specific protease USP2a; O75604; USP2 core, Ub-CHOP2 coupled fluorogenic reporter, 485/531; Potency, µM (titrated, usually from 38.3 µM), usual class: inhibitors; hit rate 0.01% among 330,000
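USP2 core (10nM final) preincubated 30min RT with compound in 20mM Tris-HCl pH 8.0, 2mM CaCl2, 2mM beta-mercaptoethanol, 0.05% CHAPS; 25nM Ub-CHOP2 plus 25nM reporter substrate added, fluorescence (Ex485/Em531) read after 60min.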
Eya2 inh: inhibitors of human Eya2 phosphatase activity. recombinant Eya2, OMFP fluorescence dephosphorylation (OMFP is methylfluorescein phosphate). Potency, µM (titrated, usually from 76.9 µM), most hits filed as inhibitors. hit rate 0.006% among 330,000. AID 488837
Target sequence (O00167 whole entry, looked up): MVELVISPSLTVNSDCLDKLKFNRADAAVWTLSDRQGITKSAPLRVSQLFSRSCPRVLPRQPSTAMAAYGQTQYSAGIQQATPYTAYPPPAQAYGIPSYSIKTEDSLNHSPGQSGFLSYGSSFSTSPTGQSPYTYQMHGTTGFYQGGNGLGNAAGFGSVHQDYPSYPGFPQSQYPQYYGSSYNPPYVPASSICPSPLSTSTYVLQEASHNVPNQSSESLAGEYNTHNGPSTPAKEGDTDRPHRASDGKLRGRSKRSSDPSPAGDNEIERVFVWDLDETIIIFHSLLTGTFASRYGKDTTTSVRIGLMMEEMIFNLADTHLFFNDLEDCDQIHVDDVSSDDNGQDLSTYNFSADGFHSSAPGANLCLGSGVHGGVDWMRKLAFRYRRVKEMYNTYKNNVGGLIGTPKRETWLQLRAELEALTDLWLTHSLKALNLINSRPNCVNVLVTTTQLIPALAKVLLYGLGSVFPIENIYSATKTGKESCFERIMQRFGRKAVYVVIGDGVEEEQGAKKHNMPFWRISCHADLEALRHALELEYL
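Eya2 (0.2 uM) preincubated 10 min at ambient with compound, then OMFP substrate added at 50 uM; 10 min reaction in 50 mM HEPES pH 7.5, 50 mM NaCl, 5 uM MgCl2, 0.05% BSA, 1 mM DTT. Fluorescence read at Ex 485/Em 525 nm.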
Integrin act MD: activators of alpha7 integrin expression for muscular dystrophy; Potency, µM (titrated, usually from 38.3 µM), hits mostly activators; hit rate 0.064% among 350,000; alpha7betagal myoblasts, beta-gal FDG fluorescence, 48 h; note: nearly all actives have a fitted effect of over 60% in size
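alpha7betagal+/- myoblasts (passage 13, 250/well) treated 48 h at 37C with compounds at 1:260 dilution of DMSO stock. Lysed, then beta-galactosidase activity read as FDG fluorescence (ex 480/em 540) after 30 min, with pre-read for autofluorescence.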
ClpP mod: qHTS Assay for Activators of ClpP | purified B. subtilis ClpP, FRET peptide cleavage, 20 min | Potency, µM (titrated, usually from 57.5 µM) | hit rate 1.9% among 340,000; active = well fitted falling curve with a large enough effect; inconclusive = small, poorly fitted or top-dose-only effect; inactive = no such curve, though single readings can be large or run the other way; note: the source files actives as falling curves though it sought activators and does not explain the sign; nearly all actives have a fitted effect of over 65% in size
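Buffer: 100 mM Tris/HCl pH8, 100 mM KCl, 0.05% low protease BSA, 2.5% glycerol, 0.01% Tween-20. ClpP 10 microg/mL final; 20 min RT; delta FRET normalized to ADEP and DMSO controls.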
Mm-Cpn inhibitor: blocks the Methanococcus maripaludis chaperonin Mm-Cpn. purified Mm-Cpn ATPase, ADP Transcreener TR-FRET. Potency, µM (doses to about 76.9 µM), usual class: inhibitors. hit rate 0.031% among 330,000; note: nearly all actives have a fitted effect of over 80% in size
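Inhibition of chaperonin ATP hydrolysis is measured as reduced ADP production, detected by competitive TR-FRET in which signal falls with ADP. Final enzyme 25 nM and ATP 10 uM, reacted 30 min at 37°C.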
Numbers stand for hits; . = inactive; ? = inconclusive; / = not tested or not shown; ! = a repeat was not active; [ ] = dose if it differs, or a comment. The full list was thinned out, with hits kept by preference. Unless noted, calls come from the whole dose curve; as a rule, active = well fitted curve in the direction sought with a large enough effect; inconclusive = small, poorly fitted or top-dose-only effect, or another doubt; inactive = no such curve, though single readings can be large; an effect the other way counts as inactive or inconclusive.

SMILES	p53 reactivator	USP2a inh	Eya2 inh	Integrin act MD	ClpP mod	Mm-Cpn inhibitor
COc1ccc2cc(-c3nc(Cl)c4c5c(sc4n3)CCCC5)c(=O)oc2c1	/	/	/	/	.	/
CCc1ccc(C(=O)c2cn(Cc3ccccc3)c3cc(OC)c(OC)cc3c2=O)cc1	/	/	/	/	.	/
CC(=O)Nc1ccc(S(=O)(=O)N[C@@H](C)C(=O)OCc2cc([N+](=O)[O-])cc3c2OCOC3)cc1	.	.	.	.	.	.
CCOc1ccc(NC(=O)CSc2nnc(-c3ccccc3Cl)n2Cc2ccco2)cc1	.	.	.	.	18µM	.
CCOC(=O)c1c(NC(=O)C2C3CCC(O3)C2C(=O)O)sc2c1CCC(CC)C2 (centres undefined)	.	.	.	.	/	.
COc1cc2nc(Nc3cccc(F)c3)nc(N)c2cc1OC	.	.	.	.	31.6µM!	.
CCOC(=O)c1cnn(-c2nc(-c3ccccc3)cs2)c1C(F)(F)F	.	.	.	.	32µM	.
CC(C)(C)c1csc(NC(=O)CCc2ccccc2)n1	32µM	.	.	.	.	.
N#Cc1nc(-c2ccco2)oc1N1CCc2ccccc2C1	.	.	.	.	14.1µM	.
CCOC(=O)c1cc2c(=O)n3ccccc3nc2n(C(C)C)c1=NC(=O)c1c(-c2ccccc2Cl)noc1C	.	.	.	.	/	.
COc1ccc(Oc2coc3c(CN(C)C)c(O)ccc3c2=O)cc1	.	.	.	.	28.2µM	.
COc1cc2cc(CN(CCO)C(=O)c3cccs3)c(=O)[nH]c2cc1OC	.	.	.	.[7.66 µM]	32µM	.
CN(C)C(=S)Nc1cccc(C(F)(F)F)c1	.	.	?	10µM	.	.
CCN(CC)C(=O)CSc1nc(N)c(C#N)c(-c2cccs2)c1C#N	.	.	.	.	?	.
S=Cc1nc2ccccc2[nH]1	/	/	/	/	.	/
Cc1cc(C)c2c(N)c(C(=O)c3ccccc3)oc2n1	/	/	/	.	.	/
CCOc1ccccc1NC(=O)c1cccc2c1C(=O)N(C1CCCCC1)C2	.	.	.	3.2µM	.	.
Cc1cccc(-c2nnn3c2nc(NCc2ccccc2)c2ccccc23)c1	/	/	/	/	.	/
Cc1ccc(C)c(CN2CCC(CNC(=O)C(CC(C)C)N3Cc4ccccc4C3=O)CC2)c1 (centres undefined)	/	/	/	/	.	/
CCc1ccc(C2=CC(c3cc(Br)ccc3F)n3ncnc3N2)cc1 (centres undefined)	.	.	.	.[7.66 µM]	32µM	.
COC(=O)c1nc(N2CCN(S(=O)(=O)c3ccc(C)cc3)CC2)c2ccccc2n1	/	/	/	/	.	/
CCCC(=O)Nc1ccc(-c2nc3cc(C)ccc3o2)cc1	?	.	.	.	40µM	.
CC(C)CNC(=O)COC(=O)c1ccc(Cl)c(S(N)(=O)=O)c1	.	.	.	.	.	.
O=C(O)CSc1nnc(COc2cccc3cccnc23)n1-c1cccc(C(F)(F)F)c1	.	.	.	.	/	.
CCOC(=O)c1cc2c(=O)n3ccccc3nc2n(CCOC)c1=NC(=O)c1ccncc1	.	.	.	.	12.6µM	.
SMILES	p53 reactivator	USP2a inh	Eya2 inh	Integrin act MD	ClpP mod	Mm-Cpn inhibitor
O=S1(=O)CCN2C=C(Br)C=C(Br)C2=N1	.	.	.	.[7.66 µM]	25µM	.
CCc1nnc(NC(=O)C2CCN(c3nccc(C)n3)CC2)s1	.	.	.	.	32µM	.
COc1cc(/C=C/C(=O)c2c(O)cc(C)oc2=O)cc(OC)c1O	.	.	.	.	28.2µM	.
Cc1nc2nc(NCc3cccs3)nn2c(C)c1Cl	.	.	.	.	12.6µM	.
CCC(C)NC(=O)CSc1nc2cc3c(cc2c(=O)n1CCCC(=O)NCCc1ccc(OC)c(OC)c1)OCO3 (centres undefined)	/	/	/	/	.	/
COc1ccc(-c2c(NC(C)=O)n(C)c3ccccc3c2=O)cc1	.	.	.	.	25µM	.
CC(=O)c1c(C)[nH]c(C(=O)COc2ccc3ccc(=O)oc3c2)c1C	.	.	.	.	31.6µM	.

Screening results: PubChem, National Center for Advancing Translational Sciences (NCATS)
